Unmarked numbers belong to inactive results.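 Rule for the calls: active = Her2 level under about 52% in both replicate screens, with viability over 70% of control (limit read from the data); inconclusive = Her2 under the limit in one screen only, or viability under 70%; inactive = Her2 level above the set limit.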

This note sets out measurements from PubChem BioAssay.

The target in the experiment is Receptor tyrosine-protein kinase erbB-2 (Homo sapiens) (UniProt P04626). The experiment is described as follows: Her2 expression decrease, cell viability multiplex – SKBR3 breast tumor cells, AlphaScreen, ATP viability, primary screen (AID 461).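 Note: lower value means less Her2 protein in the cells.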 As to conditions: 18-24 h, at 10 µM, stronger effect = lower value.
Sequence of Receptor tyrosine-protein kinase erbB-2 (Homo sapiens) (P04626 whole entry, looked up): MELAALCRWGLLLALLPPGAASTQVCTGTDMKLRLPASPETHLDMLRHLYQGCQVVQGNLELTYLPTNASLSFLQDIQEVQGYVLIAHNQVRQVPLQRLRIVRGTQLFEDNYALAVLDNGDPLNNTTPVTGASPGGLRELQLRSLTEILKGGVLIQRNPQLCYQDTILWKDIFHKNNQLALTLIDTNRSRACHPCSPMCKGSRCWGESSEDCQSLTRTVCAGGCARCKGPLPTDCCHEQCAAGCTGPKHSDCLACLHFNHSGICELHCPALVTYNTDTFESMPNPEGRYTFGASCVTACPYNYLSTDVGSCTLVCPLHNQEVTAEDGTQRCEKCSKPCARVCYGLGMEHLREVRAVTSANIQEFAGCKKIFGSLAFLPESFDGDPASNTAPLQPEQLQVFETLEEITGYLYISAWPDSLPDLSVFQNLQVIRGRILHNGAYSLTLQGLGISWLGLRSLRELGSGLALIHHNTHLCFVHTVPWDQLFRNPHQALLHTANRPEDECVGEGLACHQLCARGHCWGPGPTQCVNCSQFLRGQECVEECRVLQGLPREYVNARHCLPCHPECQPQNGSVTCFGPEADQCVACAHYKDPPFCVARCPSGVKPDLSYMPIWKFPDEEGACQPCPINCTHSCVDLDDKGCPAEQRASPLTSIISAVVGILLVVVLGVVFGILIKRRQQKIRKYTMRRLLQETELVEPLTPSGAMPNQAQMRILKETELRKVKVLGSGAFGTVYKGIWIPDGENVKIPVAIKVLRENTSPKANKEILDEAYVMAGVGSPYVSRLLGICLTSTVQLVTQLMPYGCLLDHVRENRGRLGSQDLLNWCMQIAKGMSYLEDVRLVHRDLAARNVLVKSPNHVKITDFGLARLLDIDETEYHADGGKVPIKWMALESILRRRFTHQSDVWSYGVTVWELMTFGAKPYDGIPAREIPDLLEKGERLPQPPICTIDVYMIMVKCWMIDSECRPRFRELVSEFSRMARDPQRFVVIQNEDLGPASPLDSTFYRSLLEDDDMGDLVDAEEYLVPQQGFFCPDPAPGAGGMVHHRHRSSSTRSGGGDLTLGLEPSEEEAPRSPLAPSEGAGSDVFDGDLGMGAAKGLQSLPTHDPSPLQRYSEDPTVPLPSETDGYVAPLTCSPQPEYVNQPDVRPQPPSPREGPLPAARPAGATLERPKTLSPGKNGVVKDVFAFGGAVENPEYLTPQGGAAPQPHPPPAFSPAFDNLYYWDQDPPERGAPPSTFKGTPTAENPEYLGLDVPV
For the molecule `CC1=C(C(=O)OCCOC(C)C)C(c2cc3c(cc2Br)OCO3)C2=C(CCCC2=O)N1` (stereo unspecified), the Her2 level is 111%.

Turning to `O=C(NCC(c1cccnc1)N1CCN(c2ccccc2)CC1)c1ccc2c(c1)OCO2` (stereo unspecified), the Her2 level was 94%.

With `CCOC(=O)C(NC(C)=O)(NS(=O)(=O)c1ccccc1)C(F)(F)F` (stereo unspecified), the Her2 level is 101%.

`CC(C)(C)Nc1nc(NC(C)(C)C)nc(-n2ccnc2)n1`: the Her2 level is 80%.

Regarding `Cc1nc2c3cnn(-c4ccccc4)c3ncn2n1`, the Her2 level is 86%.

In the case of `CCOC(=O)C1CCN(c2c(Nc3ccc4c(c3)OCCO4)c(=O)c2=O)CC1`, the Her2 level is 100%.

Turning to `Cc1ccc(SCc2[nH]nc3c2C(c2ccc(C)o2)C(C#N)=C(N)O3)cc1` (stereo unspecified), the Her2 level is 88%.

`CCOC(=O)N1CCN(C(=O)CCc2ccc(S(=O)(=O)NCCc3ccccc3)cc2)CC1`: the Her2 level was 102%.

For `O=C(CSc1nnnn1-c1ccc(Cl)cc1)NC(=O)Nc1ccc2c(c1)OCCO2`, the Her2 level is 101%.

For `CCCCn1c(CN2CCN(c3cccc(Cl)c3)CC2)nc2c1c(=O)n(C)c(=O)n2C`, the Her2 level is 75%.

In the case of `COc1ccc(Cn2c(CCCO)nc3ccccc32)cc1OC`, the Her2 level was 97.5%.

For `CC1(C)NC(=O)N(CC(O)CN(Cc2ccccc2)Cc2ccccc2)C1=O` (stereo unspecified), the Her2 level was 78.5%.

Regarding `Cc1cc(C)n(C(=O)CNC(=O)C2COc3ccccc3O2)n1` (stereo unspecified), the Her2 level is 97.5%.

Consider `CCOC(=O)c1ccc2[nH]c(C)c(CN3CCN(C)CC3)c(=O)c2c1`, for which the Her2 level was 81%.

As to `Cc1cc(=O)n(C)c(=O)n1CCCNc1ccccc1`, the Her2 level is 115%.

With `S=c1[nH]nc(-c2cccc(Br)c2)o1`, the Her2 level is 130%.
